# DT40 TDP1 CPT: DT40-hTDP1 cell growth loss with CPT. chicken DT40 Tdp1-/-;hTDP1 cells + 20 nM CPT, ATP luminescence, 48 h. Potency, µM (series often up to 46.2 µM), without a hit: top-dose activity change, negative = growth inhibition, usual class: inhibitors. actives 12% (n = 420,000). AID 686979; further: potency means the concentration at half of the fitted maximal effect; nearly all actives have a fitted effect of over 55% in size
#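 Cell growth measured by CellTiter-Glo luminescence after a minimum 48 h, 37 C compound exposure with 20 nM CPT in Tdp1-knockout DT40 cells stably expressing hTDP1, seeded 400/well; qHTS titration format.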
# IL1B secr inh: blocks inflammasome-driven IL-1 beta release. THP-1 LPS/ATP IL-1B secretion, AlphaLISA, 16 h; hits give low values. activity change, % at 57.5 µM. actives 4.7% (n = 360,000); in the data active means activity change below about -50%; inconclusive means mostly about -30% to -49%
#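 Secreted IL-1B measured by AlphaLISA bead assay after 16 h compound exposure of THP-1 cells; compounds (final up to 57.5 uM) added 1 h before LPS (250 ng/mL) and ATP (1.25 mM) stimulation; lower signal means less secretion.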
# HT1080NT lethal: kills 2HG-producing HT-1080-NT fibrosarcoma cells | HT-1080-NT fibrosarcoma viability, CellTiter-Glo ATP luminescence, 48 h | Potency, µM (titrated, usually from 46.1 µM), for inactives: at the top dose activity, negative = less viability, actives largely listed as cytotoxic | actives 1.6% (n = 360,000) | AID 686970;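 further: NT is the 2HG producing partner of a matched IDH1 knockdown line; potency means the concentration at half of the fitted maximal effect; 0% = DMSO-treated cells and -100% = media-only wells without cells; nearly all actives have a fitted effect of over 55% in size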
#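 Read-out is CellTiter-Glo luminescence after 10 minutes at room temperature, following 48 hours' compound treatment of HT-1080-NT cells (750 cells/well, RPMI, 5% FBS, 37 degrees C).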
# DT40 TDP1 no CPT: qHTS for Inhibitors of human tyrosyl-DNA phosphodiesterase 1 (TDP1): qHTS in cells in absence of CPT | AID 686978, 2013 | DT40 Tdp1-/- hTDP1 cells, no CPT, ATP luminescence, 48 h | Potency, µM (highest dose often 46.2 µM), for inactives: at the top dose activity change, negative = growth inhibition, actives largely listed as inhibitors | actives 15% (n = 420,000); further: potency means the concentration at half of the fitted maximal effect; nearly all actives have a fitted effect of over 55% in size
#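 Camptothecin absent (DMSO only). Human TDP1-complemented DT40 knockout cells, 400 cells/well, 37 °C for minimum 48 hr; ATP measured via CellTiter-Glo, 30 min dark incubation, luminescence.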
# HT1080 IDH1KD tx: kills HT-1080 cells with IDH1 knockdown | Potency, µM (doses to about 46.1 µM), for the others: at the top dose activity, negative = toxicity, usual class: cytotoxic | HT-1080 IDH1 knockdown viability, ATP luminescence, 48 h | actives 2% (n = 360,000) | AID 686971;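 further: potency means the concentration at half of the fitted maximal effect; 0% = DMSO wells and -100% = cell-free medium wells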
#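 HT-1080-IDH1KD cells (IDH1 knocked down), 750/well in RPMI with 5% FBS, treated with compound 48 h at 37 degrees C. Viability by CellTiter-Glo luminescence, normalised to DMSO and no-cell wells; concentration-response curves classed.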
# * marks the source's active call; other numbers are inactive results; ? = inconclusive; nt = not tested or not shown; [ ] = remark or other dose. Hits are enriched below; roughly 19% of the tested compounds scored in any of these assays. Unless noted, the call rests on the fitted dose curve; in most records, active means well fitted curve in the direction sought with a large enough effect; inconclusive means small, poorly fitted or top-dose-only effect, or another doubt; inactive means no such curve, though single readings can be large; an effect the other way counts as inactive or inconclusive. Unless noted, on the % scale 0 is the no-effect control and ±100 the full control effect.
SMILES,DT40 TDP1 CPT,IL1B secr inh,HT1080NT lethal,DT40 TDP1 no CPT,HT1080 IDH1KD tx
COc1ccccc1-c1nnc(NC(=O)c2ccc(S(=O)(=O)N3CCOCC3)cc2)o1,?,9,-5%,?,-4%
COc1cccc(C(=O)Nc2nnc(-c3ccc(F)cc3)o2)c1,10µM*,43,-22%,9.2µM*,-22%
Cc1ccc(-c2nc3cc(C)c(Br)c(C)n3c2CC(C)(C)C)cc1,9.2µM*,48,-6%,16µM*,-23%
CC1CN(C(=O)COC(=O)c2cnc(Cl)c(Cl)c2)CC(C)O1 (stereo not drawn),6%,-72*,2%,-1%,5%
COc1ccc2sc(N(CCCN(C)C)C(=O)c3ccc(S(=O)(=O)N4CCc5ccccc5C4)cc3)nc2c1,4.1µM*,-118*,?,4.6µM*,?
O=C(Nc1ccc(F)cc1F)c1noc2c1CCc1ccccc1-2,-23%,nt,nt,-20%,nt
COc1cccc(N=C2SC(CC(=O)Nc3ccccc3)C(=O)N2Cc2ccccn2)c1 (stereo not drawn),?,-63*,-19%,?,-15%
CS(=O)(=O)N1CCC(C(=O)Nc2cccc(Cl)c2Cl)CC1,-1%,-13,4%,-13%,9%
CCOc1ccc(C2=NC(c3ccc(OC)cc3)=Nc3ccc(Cl)cc3N2)cc1,?,nt,nt,21µM*,nt
COc1cc2c(=O)c(S(=O)(=O)c3ccc(C)cc3)cn(Cc3cccc(C)c3)c2cc1OC,16µM*,nt,nt,16µM*,nt
COC(=O)[C@@]1(Sc2ccc(C)cc2)CC(=O)N(C(=O)c2ccccc2)[C@@H]1c1ccccc1,?,-8,-1%,?,-18%
CCC(CO)Oc1cc(NCc2ccccc2O)c2ncn(C(C)C)c2c1 (stereo not drawn),15µM*,0,?,18µM*,-7%
Cc1[nH]nc2oc(=O)c(CCO)c(C)c12,-89%,12,-9%,4%,0%[9.24 µM]
O=[N+]([O-])c1ccccc1S(=O)(=O)N1CCN(c2ccccc2)CC1,-5%,-13,-1%,-2%,-1%
CCn1cc(CN2CCCC(C(=O)Nc3cccc(-c4cc5ccccc5[nH]4)c3)C2)c(C)n1 (stereo not drawn),23µM*,-53*,21µM*,?,?
COc1ccc(N(CC(=O)NCCSc2ccccn2)S(=O)(=O)c2ccccc2)c(OC)c1,?,-12,7%,21µM*,8%
FC(F)(F)c1cccc(-c2ccc(/C=N/Nc3nncc(-c4ccccc4)n3)o2)c1,?,7,5%,9.2µM*,5%
Nc1n[nH]c(N)c1N=Nc1ccccc1,11%,-66*,15%,2%,3%
Cc1onc(-c2ccccc2)c1-c1nnc(-c2ccccc2C(F)(F)F)o1,2%,?,0%,?,-26%
Cc1cc(C)cc(C(=O)NCCc2csc(-c3ccc(C(F)(F)F)cc3)n2)c1,?,nt,nt,21µM*,nt
COc1ccc(CN(CC(=O)NC2CCCC2)C(=O)c2ccc(-c3ccccc3)[nH]2)cc1,-28%,-68*,?,?,-6%
CCOC(=O)C1CCN(C(=O)C(CC)c2ccccc2)CC1 (stereo not drawn),-2%,15,6%,-26%,10%
Cc1ccc(CN2CC(C(=O)N3CCN(c4ccccc4Cl)CC3)CC2=O)cc1 (stereo not drawn),?,-58*,5%,?,6%
Cn1c(SCC(=O)N2CCOCC2)nc2c(c1=O)SCC2,-2%,-12,-4%,-10%,-1%
Nc1nc(-c2nc3ccccc3[nH]2)cs1,23µM*,2,-13%,?,-9%
SMILES,DT40 TDP1 CPT,IL1B secr inh,HT1080NT lethal,DT40 TDP1 no CPT,HT1080 IDH1KD tx
O=C(NC1CC2CCCC(C1)N2C(=O)Nc1ccccc1F)C1CC1 (stereo not drawn),-29%,1,28%,?,17%
COc1ccc(F)c(CN2CCC(CO)(Cc3cccc(C(F)(F)F)c3)CC2)c1,?,?,?,?,-25%
O=C(N/N=C/c1cccc(Br)c1)C1CC(=O)N(c2ccccc2)C1 (stereo not drawn),7%,-21,10%,0%,4%
CC(=O)C1=C(O)C=C2Oc3c(C(C)=O)c(O)c(C)c(O)c3[C@]2(C)C1=O,17%,nt,nt,3%,nt
O=C(Nc1nc2ccccc2n1CCN1CCOCC1)c1cn(-c2ccccc2)nc1-c1ccccc1,18µM*,60,?,18µM*,?
CCOc1cc(/C=N/n2cnnc2)ccc1O,8%,1,-2%,0%,3%
CC(=O)NC(c1cccc(F)c1)c1nc(-c2cc(F)cc(Cl)c2)cs1 (stereo not drawn),-25%,-18,-18%,-30%,-15%
O=C(O)c1cncc(C#CCC2CCCCC2)c1,9%,21,-12%,-5%,-1%
C=CCNC(=O)c1c(CSc2ccc(F)cc2)noc1C(=O)NCCC,-9%,12,10%,-9%,5%
Cc1cc(Sc2ccc([N+](=O)[O-])cn2)ccc1Br,-40%,-14,-13%,?,3%
COc1ccc(CN2CCC(=O)N([C@H](CO)c3ccccc3)CC2)cc1,-1%,13,11%,10%,14%
CC(=O)Nc1cccc(NS(=O)(=O)c2ccc3c(c2)CCC(=O)N3)c1,-14%,-5,0%,-2%,6%
CCOc1ccc2[nH]c(=O)c(CN(Cc3ccco3)C(=O)c3cccc(F)c3)cc2c1,?,2,5%,23µM*,5%
O=C(CCN1C(=O)c2ccccc2C1=O)Nc1ccccc1C(=O)N1CCOCC1,-2%,12,11%,-3%,11%
C=CCN=C(NC#N)SCc1ccccc1,1%,-14,-3%,-3%,-1%
CC(C)(C)C(=O)Nc1c2c(nn1-c1ccccc1)CSC2,?,9,-5%,23µM*,1%
Cc1ccc(NC(=O)c2cc(S(=O)(=O)N(C)C)ccc2N2CCCC2)cc1F,1%,0,-14%,3%,-26%
COc1ccc(C(CNC(=O)c2ccc(-c3ccccc3Cl)o2)N2CCOCC2)cc1 (stereo not drawn),23µM*,-76*,1%,16µM*,0%
COc1cc(-c2cc(NC(C)=O)c3ncc(-c4ccc(F)cc4)n3c2)cc(OC)c1OC,?,nt,-22%,15µM*,?

# Assay outcomes (PubChem BioAssay)
